HT1080-NT tox = qHTS for induction of synthetic lethality in tumor cells producing 2HG: qHTS for the HT-1080-NT fibrosarcoma cell line. HT-1080-NT fibrosarcoma viability, CellTiter-Glo ATP luminescence, 48 h. Potency, µM (highest dose often 46.1 µM), actives largely listed as cytotoxic. 360,000 tested, 1.6% active;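 also: NT is the 2HG producing partner of a matched IDH1 knockdown line; nearly all actives have a fitted effect of over 55% in size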
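750 cells/well, RPMI + 5% FBS; 2 h settle, compound pin-transfer, 48 h at 37 degrees C. CellTiter-Glo 10 min RT, luminescence. Normalized to DMSO and media-only wells.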
TDP1 cell CPT = qHTS for Inhibitors of human tyrosyl-DNA phosphodiesterase 1 (TDP1): qHTS in cells in presence of CPT; 420,000 tested, 12% active; chicken DT40 Tdp1-/-;hTDP1 cells + 20 nM CPT, ATP luminescence, 48 h; Potency, µM (top dose mostly 46.2 µM), usual class: inhibitors; also: nearly all actives have a fitted effect of over 55% in size
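Chicken DT40 Tdp1-/- cells complemented with human TDP1, 400 cells/well, exposed to compounds plus 20 nM camptothecin for at least 48 h at 37 C; viability read as ATP content by CellTiter-Glo luminescence.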
12-LOX inh = Primary qHTS assay for inhibitors of human arachidonate 12S-lipoxygenase (ALOX12): Round 2 | Polyunsaturated fatty acid lipoxygenase ALOX12 (Homo sapiens), P18054 | purified 12hLO, xylenol orange hydroperoxide absorbance | Potency, µM (top dose mostly 108 µM), actives largely listed as inhibitors | 580,000 tested, 1.1% active
Target sequence (P18054 whole entry, looked up): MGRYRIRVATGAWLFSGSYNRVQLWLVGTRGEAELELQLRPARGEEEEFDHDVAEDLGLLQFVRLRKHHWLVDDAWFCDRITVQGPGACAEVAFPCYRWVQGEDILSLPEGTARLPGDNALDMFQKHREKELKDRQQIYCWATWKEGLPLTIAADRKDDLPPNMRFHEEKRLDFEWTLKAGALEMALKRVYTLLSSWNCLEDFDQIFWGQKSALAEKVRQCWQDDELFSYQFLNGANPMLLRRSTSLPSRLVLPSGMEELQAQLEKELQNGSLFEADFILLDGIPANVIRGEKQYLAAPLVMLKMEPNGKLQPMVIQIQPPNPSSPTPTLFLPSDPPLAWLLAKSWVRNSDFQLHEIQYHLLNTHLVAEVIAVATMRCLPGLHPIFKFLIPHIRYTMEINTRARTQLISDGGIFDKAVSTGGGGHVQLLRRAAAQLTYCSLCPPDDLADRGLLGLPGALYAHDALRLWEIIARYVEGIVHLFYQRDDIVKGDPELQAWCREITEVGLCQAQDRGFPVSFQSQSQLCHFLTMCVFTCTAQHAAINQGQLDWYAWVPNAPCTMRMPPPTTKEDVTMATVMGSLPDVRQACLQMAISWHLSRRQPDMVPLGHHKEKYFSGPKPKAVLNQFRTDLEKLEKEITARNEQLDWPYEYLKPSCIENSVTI
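Purified human 12hLO at 150 nM in 25 mM Hepes, 0.01% Triton X-100, pH 7.0, preincubated 15 min at room temperature with compound. Reaction started with 40 uM arachidonic acid, 30 min at room temperature. Hydroperoxide measured by Fe-xylenol orange, 573/405 nm absorbance ratio.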
HT1080 IDH1KD tx = qHTS for induction of synthetic lethality in tumor cells producing 2HG: qHTS for the HT-1080-IDH1KD cell line; HT-1080 IDH1 knockdown viability, ATP luminescence, 48 h; Potency, µM (titrated, usually from 46.1 µM), actives largely listed as cytotoxic; 360,000 tested, 2% active; AID 686971, 2013
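HT-1080-IDH1KD cells (IDH1 knocked down), 750/well in RPMI with 5% FBS, treated with compound 48 h at 37 degrees C. Viability by CellTiter-Glo luminescence, normalised to DMSO and no-cell wells; concentration-response curves classed.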
DT40 TDP1 no CPT = qHTS for Inhibitors of human tyrosyl-DNA phosphodiesterase 1 (TDP1): qHTS in cells in absence of CPT | DT40 Tdp1-/- hTDP1 cells, no CPT, ATP luminescence, 48 h | Potency, µM (highest dose often 46.2 µM), usual class: inhibitors | 420,000 tested, 15% active; also: nearly all actives have a fitted effect of over 55% in size
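Growth kinetics read by CellTiter-Glo luminescence after ≥48 hr at 37 °C. Cells: DT40 Tdp1-/- stably carrying human TDP1, 400 per well, compound exposure in the absence of CPT (DMSO vehicle).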
IL-1B inflam inh = qHTS for Inhibitors of Inflammasome Signaling: IL-1-beta AlphaLISA Primary Screen. THP-1 LPS/ATP IL-1B secretion, AlphaLISA, 16 h; stronger effect = lower value. 360,000 tested, 4.7% active. AID 743279, 2014. activity change, % at 57.5 µM; in the data active = activity change below about -50%; inconclusive = mostly about -30% to -49%
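Secreted IL-1B measured by AlphaLISA bead assay after 16 h compound exposure of THP-1 cells; compounds (final up to 57.5 uM) added 1 h before LPS (250 ng/mL) and ATP (1.25 mM) stimulation; lower signal means less secretion.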
Of the large screens only hits and unclear results are named; the others gave an inactive call. This is one part of a sample in which hits are shown more often than they occur. Unless noted, calls follow the shape of the dose curve; as a rule, active = well fitted curve in the direction sought with a large enough effect; inconclusive = small, poorly fitted or top-dose-only effect, or another doubt; inactive = no such curve, though single readings can be large; an effect the other way counts as inactive or inconclusive.

O=C1NC(=O)/C(=C\c2ccccc2OCc2ccc([N+](=O)[O-])cc2)N1	TDP1 cell CPT inconclusive, DT40 TDP1 no CPT inconclusive
Cc1ccc(CNc2nc3ccccc3nc2NS(=O)(=O)c2cccc(Cl)c2)cc1	none (no result: HT1080-NT tox, TDP1 cell CPT, HT1080 IDH1KD tx, DT40 TDP1 no CPT, IL-1B inflam inh)
O=C(CCN1CCCC1Cc1ccccc1)c1ccc2c(c1)OCCO2 (stereo not drawn)	TDP1 cell CPT 2.59µM, HT1080 IDH1KD tx inconclusive, DT40 TDP1 no CPT 2.31µM, IL-1B inflam inh -100.7
C=C(C)CN1CCN(c2nc3c(c(=O)[nH]c(=O)n3C)n2Cc2ccccc2Cl)CC1	none (no result: HT1080-NT tox, TDP1 cell CPT, HT1080 IDH1KD tx, DT40 TDP1 no CPT, IL-1B inflam inh)
CCOc1ccc2nc(NC(=O)CSc3ccc(Cl)cc3)sc2c1	TDP1 cell CPT inconclusive, DT40 TDP1 no CPT inconclusive
CCOC(=O)c1c(-c2ccccc2)[nH]c2ccc(O)cc12	DT40 TDP1 no CPT inconclusive, IL-1B inflam inh -55
Cc1cc(C)c(OCC(=O)Nc2nc(-c3ccccn3)cs2)c(C)c1	TDP1 cell CPT 3.7µM, HT1080 IDH1KD tx inconclusive, DT40 TDP1 no CPT 4.1µM
CCC(=O)OC1(C)C(=O)C=C2C=C(c3ccc(C#N)cc3)OC=C2C1=O (stereo not drawn)	12-LOX inh 5.62µM
Cc1ccc(-n2nnnc2Sc2nnnn2-c2ccccc2)cc1	none (no result: HT1080-NT tox, TDP1 cell CPT, HT1080 IDH1KD tx, DT40 TDP1 no CPT, IL-1B inflam inh)
Cc1cccc2c(N=Nc3ccccc3)c(O)[nH]c12	none
CCOC(=O)c1cc(C)sc1NC(=O)CN1CCN(C(=O)c2ccco2)CC1	TDP1 cell CPT 23.1µM, 12-LOX inh inconclusive, DT40 TDP1 no CPT inconclusive
CC1S/C(=C(\C#N)C(=O)NCc2ccco2)N(Cc2ccco2)C1=O (stereo not drawn)	TDP1 cell CPT 8.2µM, DT40 TDP1 no CPT inconclusive
C=C(C)c1cccc(C(C)(C)NC(=O)N2CCCC(C)C2)c1 (stereo not drawn)	TDP1 cell CPT 23µM, DT40 TDP1 no CPT inconclusive
Clc1ccc(CN2CCc3c([nH]c4ccccc34)C2)cc1Cl	HT1080-NT tox inconclusive, TDP1 cell CPT inconclusive, 12-LOX inh inconclusive, HT1080 IDH1KD tx inconclusive, DT40 TDP1 no CPT 14.6µM, IL-1B inflam inh -69.5
CCCOc1ccccc1C(=O)N1CCC(c2nc3ccccc3s2)CC1	TDP1 cell CPT 23.1µM, 12-LOX inh inconclusive, DT40 TDP1 no CPT 10.3µM (no result: HT1080-NT tox, HT1080 IDH1KD tx, IL-1B inflam inh)
CCNC(=O)c1cc2c(c(-c3cccc(-c4cccc(C(=O)N(C)C)c4)c3)n1)[C@@H](CCO)N(S(=O)C(C)(C)C)C2 (stereo partly drawn)	TDP1 cell CPT inconclusive, 12-LOX inh inconclusive, DT40 TDP1 no CPT 21µM
CC(=O)c1c(C)[nH]c(C(=O)c2cc3cc(Br)ccc3o2)c1C	none (no result: HT1080-NT tox, TDP1 cell CPT, HT1080 IDH1KD tx, DT40 TDP1 no CPT, IL-1B inflam inh)
Nc1ccccc1Nc1cccc(C(F)(F)F)c1	12-LOX inh inconclusive, DT40 TDP1 no CPT inconclusive, IL-1B inflam inh -156.9
Cc1ccc(CNC(=O)C(=O)NCC(c2cccnc2)N2CCN(c3ccccc3F)CC2)cc1 (stereo not drawn)	TDP1 cell CPT 13µM, DT40 TDP1 no CPT 5.8µM (no result: HT1080-NT tox, HT1080 IDH1KD tx, IL-1B inflam inh)
NC(N)=NC(N)=Nc1cccc2ccccc12	TDP1 cell CPT inconclusive, DT40 TDP1 no CPT inconclusive
Cc1occc1C(=O)N/N=C/c1ccc2c(c1)OCO2	HT1080-NT tox 9.2µM, TDP1 cell CPT inconclusive, HT1080 IDH1KD tx 8.2µM, DT40 TDP1 no CPT inconclusive
O=C(NCc1cccc(F)c1)C1CCN(c2cn[nH]c(=O)c2)C1 (stereo not drawn)	none (no result: HT1080-NT tox, TDP1 cell CPT, HT1080 IDH1KD tx, DT40 TDP1 no CPT, IL-1B inflam inh)
Cc1ccc(N(C(=O)CNC(=O)c2ccccc2)C2(C(=O)NC3CCCC3)CCCCC2)cc1	none (no result: HT1080-NT tox, TDP1 cell CPT, HT1080 IDH1KD tx, DT40 TDP1 no CPT, IL-1B inflam inh)
C/C(=N\NC(=O)c1ccc(NS(=O)(=O)c2cccs2)cc1)c1ccc2c(c1)OCO2	TDP1 cell CPT inconclusive, DT40 TDP1 no CPT inconclusive

From PubChem BioAssay
